# Data taken from PubChem BioAssay (NCI).
# Compounds without any hit were thinned out: in the full panel of roughly 83,000, 20% have a hit.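 The endpoint reported here, percent growth, reads 100 for growth as untreated, 0 for no net growth and -100 for all cells dead.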 Values without a mark were called inactive. Activity calls are given as the source filed them. The calls were made as follows: active = growth percent below 10; inactive = the rest.
# System: HL-60(TB) leukemia
# Experiment: NCI-60 one-dose screen, 48 h (100 = growth as untreated, 0 = no growth, -100 = all killed)
# Settings: 10 µM unless noted
row,Compound,growth
1,CCOc1ccc(/C=N/NC(=O)Cn2nc(Cc3ccc([N+](=O)[O-])cc3)c3onc(C)c3c2=O)cc1,81.5%
2,C#C[C@]1(O)CC[C@H]2[C@@H]3CC=C4c5sc(-c6ccc(O)c(O)c6)nc5CC[C@]4(C)[C@H]3CC[C@@]21C,-54.1% (active)
3,CC1=C(C#N)C2=NNCC(c3ccccc3)=NN2C(c2ccccc2)=C1,138%
4,COc1cc2c(cc1OC)/C(=C\c1sc(Nc3ccc(O)cc3)nc1O)C(C(=O)O)=N2,-17.5% (active)
5,O=C(Cn1c(-c2ccccc2)nc2ccccc21)N=Nc1c(O)[nH]c2ccc(Cl)cc12,57.2%
6,C=C1CCC2C3(C)COC(c4cccs4)OC3CCC2(C)C1CC(Sc1ccccc1)C1=CCOC1=O (configuration not stated),19.4%
7,C#CCOc1ccc(/C=N/Nc2nc(-c3cc4cc(Br)ccc4oc3=O)cs2)cc1OC,71.1%
8,CCCCSc1nc(Nc2ccc(S(N)(=O)=O)cc2)c(C#N)c(-c2ccc(Cl)cc2)n1,62.9%
9,O=C(c1ccc(Cl)cc1)C1[C@H](c2ccccc2Br)[C@@H](c2ccccc2)NC12C(=O)Nc1ccc(Cl)cc12 (some centres not stated),32%
10,C=C1CC[C@@H]2[C@]3(C)COC(c4ccccc4)O[C@@H]3CC[C@@]2(C)[C@@H]1C/C=C1/C(=O)OCC1OC(C)=O (some centres not stated),-52.4% (active)
11,CN1CCN(c2ccc3c4c(cccc24)C(=O)N(c2cccc(-c4nn(-c5ccccc5)cc4-c4nc5ccccc5s4)c2)C3=O)CC1,102%
12,CCOc1ccc2[nH]c(=O)c(C(c3nnnn3CC3CCCO3)N3CCN(Cc4ccccc4)CC3)cc2c1 (configuration not stated),149%
